Reference: PubChem BioAssay AID1159580 (chemical genetic matrix, 2015)
In all, about 5,500 compounds went through this assay and about 2,000 (36%) were called active. Another 18% or so got no clear call; they are omitted. Rule as the data show it: active = normalized growth mostly below about 0.91 (no sharp cut-off); inconclusive = no clear call, values can overlap the other calls; inactive = mostly above about 0.92. The list shows a part of the results.

Experiment: chemical genetic growth profiling, strain panel (AID 1159580);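 also: tested at 20 µM; growth read once vehicle control cultures reached saturation at 30 °C; 1 = growth at the plate median or of vehicle wells; lower values mean less growth of the strain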
Conditions: S. cerevisiae deletion strains, growth OD

Measured: normalized growth

c1ccc2nc(N3CCNCC3)ccc2c1
inactive: locus YAL013W, strain DEP1, active compounds read low 0.992 | locus YAL021C, strain ccr4, active compounds read low 0.997 | locus YAL026C, strain drs2, active compounds read low 0.989 | locus YAL030W, strain snc1, active compounds read low 0.999 | locus YAL040C, strain CLN3, active compounds read low 1.02 | locus YBL061C, strain skt5, active compounds read low 1.01 | locus YBR009C, strain hhf1, active compounds read low 1.01 | locus YBR023C, strain chs3, active compounds read low 1.01 | locus YBR171W, strain sec66, active compounds read low 0.985 | locus YBR231C, strain swc5, active compounds read low 1.02 | locus YBR279W, strain paf1, active compounds read low 1.01 | locus YCL011C, strain gbp2, active compounds read low 0.97 | locus YCL016C, strain dcc1, active compounds read low 1.01 | locus YCL061C, strain MRC1 (second series), active compounds read low 1 | locus YCL061C, strain MRC1, active compounds read low 0.981 | locus YCL069W, strain vba3, active compounds read low 0.982 | locus YCR088W, strain abp1, active compounds read low 0.984 | locus YDL005C, strain med2, active compounds read low 1.01 | locus YDL040C, strain nat1, active compounds read low 1.01 | locus YDR001C, strain nth1, active compounds read low 0.982 | locus YDR069C, strain doa4, active compounds read low 0.975 | locus YDR137W, strain rgp1, active compounds read low 1.09 | locus YDR159W, strain sac3, active compounds read low 0.985 | locus YDR195W, strain ref2 1.01 | locus YDR297W, strain sur2, active compounds read low 1 | locus YDR334W, strain swr1, active compounds read low 1.01 | locus YDR335W, strain msn5, active compounds read low 1 | locus YDR363W, strain ESC2, active compounds read low 0.97 | locus YDR392W, strain spt3, active compounds read low 0.976 | locus YEL003W, strain gim4, active compounds read low 0.971 | locus YEL037C, strain rad23, active compounds read low 0.987 | locus YEL061C, strain CIN8 (second series), active compounds read low 0.988 | locus YER002W, strain NOP16, active compounds read low 1.03 | locus YER015W, strain faa2, active compounds read low 0.995 | locus YER016W, strain bim1, active compounds read low 1.01 | locus YER111C, strain swi4, active compounds read low 0.99 | locus YER155C, strain BEM2 (second series), active compounds read low 0.957 | locus YFR010W, strain ubp6, active compounds read low 0.985 | locus YGL167C, strain pmr1, active compounds read low 1.01 | locus YGL173C, strain kem1, active compounds read low 1.01 | locus YGL227W, strain vid30, active compounds read low 0.979 | locus YGL240W, strain doc1, active compounds read low 0.998 | locus YGL253W, strain hxk2, active compounds read low 1.01 | locus YGR078C, strain PAC10, active compounds read low 1.01 | locus YHR013C, strain ard1, active compounds read low 0.966 | locus YHR027C, strain rpn1, active compounds read low 1.01 | locus YHR030C, strain SLT2, active compounds read low 0.982 | locus YHR079C, strain IRE1, active compounds read low 0.993 | locus YHR142W, strain chs7, active compounds read low 0.968 | locus YJL092W, strain hpr5, active compounds read low 0.978 | locus YJL095W, strain BCK1 (second series), active compounds read low 1.01 | locus YJL095W, strain BCK1, active compounds read low 0.999 | locus YJL115W, strain asf1, active compounds read low 0.994 | locus YJL129C, strain trk1, active compounds read low 0.947 | locus YJL154C, strain vps35, active compounds read low 0.977 | locus YJL164C, strain tpk1, active compounds read low 1.01 | locus YJL166W, strain qcr8, active compounds read low 1.01 | locus YJL187C, strain SWE1, active compounds read low 1 | locus YJR066W, strain TOR1, active compounds read low 0.962 | locus YKL160W, strain elf1, active compounds read low 1 | locus YKR026C, strain gcn3, active compounds read low 0.981 | locus YKR091W, strain srl3, active compounds read low 1 | locus YLL001W, strain dnm1, active compounds read low 1.01 | locus YLL026W, active compounds read low 1 | locus YLL041C, strain sdh2, active compounds read low 1.01 | locus YLR027C, strain aat2, active compounds read low 1 | locus YLR113W, strain HOG1, active compounds read low 1.01 | locus YLR221C, strain rsa3, active compounds read low 1 | locus YLR258W, strain gsy2, active compounds read low 1.01 | locus YLR262C, strain YPT6 (second series), active compounds read low 1.03 | locus YLR320W, strain mms22, active compounds read low 1.02 | locus YLR342W, strain FKS1, active compounds read low 1.02 | locus YLR357W, strain rsc2, active compounds read low 1.04 | locus YLR370C, strain arc18, active compounds read low 1.01 | locus YLR384C, strain iki3, active compounds read low 1.01 | locus YML120C, strain ndi1, active compounds read low 1 | locus YMR058W, strain fet3, active compounds read low 0.989 | locus YMR125W, strain sto1, active compounds read low 0.99 | locus YMR129W, active compounds read low 0.99 | locus YMR205C, strain PFK2, active compounds read low 1 | locus YMR231W, strain pep5, active compounds read low 1.01 | locus YMR307W, strain GAS1, active compounds read low 1.01 | locus YNL071W, strain lat1, active compounds read low 0.999 | locus YNL128W, strain TEP1, active compounds read low 1.01 | locus YNL153C, strain GIM3, active compounds read low 0.958 | locus YNL175C, strain NOP13, active compounds read low 1.02 | locus YNL183C, strain NPR1, active compounds read low 0.95 | locus YNL197C, strain WHI3, active compounds read low 0.998 | locus YNL209W, strain ssb2, active compounds read low 0.998 | locus YNL224C, strain SQS1, active compounds read low 1.01 | locus YNL248C, strain rpa49, active compounds read low 0.996 | locus YNL322C, strain KRE1 (second series), active compounds read low 1 | locus YNR049C, strain mso1, active compounds read low 1 | locus YOR001W, strain rrp6, active compounds read low 0.995 | locus YOR070C, strain gyp1, active compounds read low 1 | locus YOR080W, strain dia2, active compounds read low 1 | locus YOR083W, strain WHI5 (second series), active compounds read low 1.02 | locus YOR083W, strain WHI5, active compounds read low 1.01 | locus YOR106W, strain vam3, active compounds read low 1.01 | locus YOR231W, strain MKK1, active compounds read low 0.99 | locus YOR265W, strain rbl2, active compounds read low 1 | locus YOR270C, strain vph1, active compounds read low 0.987 | locus YOR290C, strain snf2, active compounds read low 0.975 | locus YPL051W, strain arl3, active compounds read low 1.02 | locus YPL055C, strain LGE1, active compounds read low 0.988 | locus YPL078C, strain atp4, active compounds read low 0.984 | locus YPL106C, strain sse1, active compounds read low 1 | locus YPL240C, strain hsp82, active compounds read low 1.01 | locus YPL256C, strain CLN2, active compounds read low 0.988
